According to PubChem BioAssay AID2566 (National Center for Advancing Translational Sciences (NCATS), 2010):
Values joined by “and” are separate entries in the source; they are usually repeats but may differ in a detail not shown here. Equal entries are not always repeated. Records with an inconclusive call do not appear. Active and inactive are the calls of the source.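 Rule for the calls: active = compound that pushes labeled neuropeptide S off its receptor in a binding test; inconclusive = all other tested compounds; inactive = none, nothing was called inactive.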

Target: Neuropeptide S receptor (Homo sapiens) (UniProt Q6W5P4)
Sequence (Q6W5P4 whole entry, looked up): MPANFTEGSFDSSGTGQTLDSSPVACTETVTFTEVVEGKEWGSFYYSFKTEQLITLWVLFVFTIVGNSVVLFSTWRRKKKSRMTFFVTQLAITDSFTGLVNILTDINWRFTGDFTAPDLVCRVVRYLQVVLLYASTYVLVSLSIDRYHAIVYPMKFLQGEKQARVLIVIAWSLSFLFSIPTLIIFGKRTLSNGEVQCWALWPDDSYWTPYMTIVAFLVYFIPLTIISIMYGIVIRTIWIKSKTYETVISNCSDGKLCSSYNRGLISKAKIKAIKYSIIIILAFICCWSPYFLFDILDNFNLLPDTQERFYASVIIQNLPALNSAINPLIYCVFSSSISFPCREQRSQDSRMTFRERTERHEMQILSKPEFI
Experiment: Confirmation Concentration-Response Assay for Antagonists of the Neuropeptide S Receptor: Radioligand Displacement, SAR for Probe
Settings: CHO-hNPSR, [125I]Y10-NPS displacement, 1.5 h
Text: NIH Chemical Genomics Center [NCGC] NIH Molecular Libraries Probe Production centers Network [MLPCN] MLPCN Grant: X01-DA026210-01 Assay Submitter (PI): Heilig, Markus Alexander NCGC Assay Overview: Neuropeptide S receptor (NPSR), previously known as GPR154, is a recently de-orphanized G protein coupled receptor. Its endogenous ligand is the 20 amino acids peptide Neuropeptide S (NPS). […] NPS and its receptor are found in various tissues. Specifically they are highly expressed in brain areas that have been implicated in modulation of arousal, stress and anxiety. Central administration of NPS in mice produces an unusual profile of activity by inducing wakefulness and arousal, while at the same time suppressing anxiety. Therefore, NPSR may represent a novel drug target for the treatment of sleep and anxiety disorders. As one method of confirming the specific activity of compounds active in the primary screen (AID 1461), we developed an assay to measure the displacement of radio-labeled native ligand, NPS, from its receptor in vitro.
The assay was carried out as described (Xu et al. (2004) Neuron, 43: 487-497) with minor modification. Y10-NPS labeled with 125I was bought from NEN Perkin Elmer (Boston, MA). CHO cells stably expressing human NPSR were seeded into 24-well plates and cultured until reaching 90-95% confluency. Cells were washed with 1ml PBS once and then incubated with radioligand with or without compounds or in DMEM medium containing 0.1% bovine serum albumin at 20C for 1.5 hr. Increasing concentrations of compounds or unlabeled human NPS were used to compete with 0.15 nM [125I] Y10-NPS. Nonspecific binding was determined in the presence of 1 uM unlabeled human NPS. Cells were washed twice with cold PBS and lysed with 1 N NaOH. Bound radioactivity was counted in a liquid scintillation counter.

Potency, active:
CCOC(=O)CC(=O)Nc1ncnc2c1C(c1ccccc1)c1c(ccc3ccccc13)O2 (centres undefined) 616 nM
COc1ccc(C2c3c(ncn(CCN4CCOCC4)c3=N)Oc3ccc4ccccc4c32)cc1OC (centres undefined) 256 nM and 190 nM
N#CC1=C(NC=NCc2ccccc2)Oc2ccc3ccccc3c2C1c1ccccc1 (centres undefined) 322 nM
CCOC(=O)C1CCCN(c2ncnc3c2oc2ccccc23)C1 (centres undefined) 26400 nM
N=c1c2c(ccn1-c1ccccc1)Oc1ccc3ccccc3c1C2c1ccccc1 (centres undefined) 367 nM
O=C1OC(c2ccccc2)(c2ccccc2)N2CCN(C(=O)NCc3ccc(F)cc3)CC12 (centres undefined) 5.93 nM
COc1cccc(C2c3c(ncn(CCN4CCOCC4)c3=N)Oc3ccc4ccccc4c32)c1 (centres undefined) 439 nM
CCC(C)(CCN1CCOCC1)N(Cc1cc2ccccc2n(C)c1=O)C(=O)C1CCCCC1 (centres undefined) 6.54 nM
COc1cccc(C2c3c(ncn(-c4ccccc4)c3=N)Oc3ccc4ccccc4c32)c1 (centres undefined) 266 nM
